High-throughput results (PubChem BioAssay)
Hits are enriched below; roughly 10% of the tested compounds scored in any of these assays.
ALDH1A1 inh: inhibitors of human aldehyde dehydrogenase 1A1 | AID 1030 | Potency, µM (top dose mostly 75.3 µM), usual class: inhibitors | 7.3% of 220,000 active | Purified ALDH1A1, NADH fluorescence, propionaldehyde substrate
IMPase inh: cell-permeable inhibitors of inositol monophosphatase (IMPase) | AID 901 | CHO-M1 cells, IP1 accumulation, HTRF TR-FRET ratio | 120,000 tested, under 10 active | inhibition (IP1 accumulation), % at 46.1 µM | P97697; active means well fitted curve in the direction sought with a large enough effect in the signal ratio, not every such curve was filed as active; inconclusive means small, poorly fitted or top-dose-only effect, or a change in a side signal; inactive means no such curve, though single readings can be large or run the other way; the % refers to the signal ratio;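 further: cells stimulated with carbachol in lithium chloride buffer; higher means more IMPase inhibition seen as more IP1 and lower FRET ratio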
Target sequence (P97697 whole entry, looked up): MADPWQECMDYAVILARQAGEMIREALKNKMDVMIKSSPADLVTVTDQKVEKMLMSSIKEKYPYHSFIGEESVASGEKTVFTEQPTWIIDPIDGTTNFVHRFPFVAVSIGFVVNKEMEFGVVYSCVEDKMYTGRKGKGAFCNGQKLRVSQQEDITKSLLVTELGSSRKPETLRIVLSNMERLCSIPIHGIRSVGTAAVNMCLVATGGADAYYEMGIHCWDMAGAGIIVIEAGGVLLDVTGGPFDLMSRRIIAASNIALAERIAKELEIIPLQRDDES
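CHO-M1 cells (CHO stably expressing M1 receptor), compound up to 46 uM final, stimulated with carbachol (50 uM as added) in buffer with 50mM LiCl, pH 7.4, 30 min at 37C. Cytosolic IP1 read by TR-FRET; AC50 from Hill fits.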
HPGD block: inhibitors of human 15-hydroxyprostaglandin dehydrogenase (HPGD) | P15428 | purified HPGD, NADH fluorescence kinetic, PGE2 substrate | Potency, µM, actives largely listed as inhibitors | 4.3% of 150,000 active | AID 894
Target sequence (P15428 whole entry, looked up): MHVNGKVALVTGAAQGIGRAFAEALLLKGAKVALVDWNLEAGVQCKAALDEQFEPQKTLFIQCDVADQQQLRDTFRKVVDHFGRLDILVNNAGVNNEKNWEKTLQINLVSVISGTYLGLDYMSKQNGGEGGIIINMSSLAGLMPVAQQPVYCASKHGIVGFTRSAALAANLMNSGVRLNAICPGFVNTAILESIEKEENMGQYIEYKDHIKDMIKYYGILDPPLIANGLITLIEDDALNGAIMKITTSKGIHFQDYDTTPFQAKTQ
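20 nM HPGD preincubated 15 min at room temperature with compound in 50 mM Tris-HCl pH 8, 0.01% Tween 20. Started with 1 mM NAD+ and 30 uM prostaglandin E2; NADH fluorescence (360/450 nm) read 5 times over 30-s intervals, last minus first.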
LMNA splice mod: LMNA splicing modulation | HeLa LMNA splicing GFP/RFP minigene ratio, 48 h | 0.01% of 200,000 active | Potency, µM (titrated, usually from 46.1 µM), most hits filed as inhibitors; active means well fitted inhibition curve with a large enough effect in the signal ratio, with a control signal flat, not every such curve was filed as active; inconclusive means small, poorly fitted or top-dose-only effect, or effect the other way, or a change in a side signal; the % refers to the signal ratio
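Read-out is the ratio of GFP to DsRed2 object intensity, acquired by 488 nm laser-scanning cytometry on HeLa lamin A-EGFP minigene reporter cells. Compound incubation 48 hrs at 37 °C in Opti-MEM with 2% FBS; DMSO 0.5% final.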
PNC assembly inh: inhibitors of perinucleolar compartment assembly; 3.1% of 140,000 active; PC3M PTB-GFP, PNC prevalence imaging, 16 h; stronger effect = lower value; activity change (PNC), negative = inhibition, % at 10 µM; AID 2417;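 active means readout at or below -70, meaning at least 70% loss of cells showing the perinucleolar compartment, a nuclear body marking cancer cells; inconclusive means readout between -30 and a set limit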
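Read-out is percentage of cells bearing a perinucleolar compartment, from automated 20x imaging of fixed, Hoechst-stained PC3M PTB-GFP cells. Cells were seeded 4 h, then exposed 16 h to compound (23 nl of library stock) in duplicate plates.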
Luc counter: counter-screen: inhibitors of Kinase-Glo firefly luciferase; Q27757; Kinase-Glo luciferase, ATP luminescence, 8 min; Potency, µM (series often up to 38.3 µM), usual class: inhibitors; 0.28% of 200,000 active; active means well fitted inhibition curve with a large enough effect; inconclusive means small, poorly fitted or top-dose-only effect; further: nearly all actives have a fitted effect of over 60% in size
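Inhibition of Kinase-Glo luciferase light generation was assessed at 10 uM ATP in pH 7.2 imidazole buffer, with luminescence measured after eight minutes at ambient temperature.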
Numbers stand for hits; [ ] = remark or other dose. Unless noted, the call rests on the fitted dose curve; in most records, active means well fitted inhibition curve with a large enough effect (not every such curve was filed as active); inconclusive means small, poorly fitted or top-dose-only effect, or another doubt; inactive means no such curve, though single readings can be large or run the other way.

For Cc1onc(-c2ccccc2Cl)c1C(=O)Oc1cc(F)cc(F)c1 the results were LMNA splice mod inactive.
Screening CCc1[nH]c(=O)c(C#N)c2c1CCCC2 returned ALDH1A1 inh inconclusive, IMPase inh inactive, HPGD block inconclusive, LMNA splice mod inactive, PNC assembly inh inactive and Luc counter inactive.
Screening COc1ccc(-n2ncc(C(=O)Nc3ccc4c(c3)OCCO4)c2C2CCN(C(=O)OC(C)(C)C)CC2)cc1 returned LMNA splice mod inactive.
Cc1nnc(SCc2nc3sc4c(c3c(=O)[nH]2)CCCC4)n(N)c1=O was read as ALDH1A1 inh 22µM and LMNA splice mod inconclusive.
Screening CN(Cc1ccccc1)C(=S)NC(=O)C1CCCCC1 returned ALDH1A1 inh inactive, IMPase inh inactive, LMNA splice mod inactive and PNC assembly inh inactive.
`Clc1ccccc1-c1ccc(/C=N/n2cnnc2)o1` gave ALDH1A1 inh inactive, IMPase inh inactive, HPGD block inactive, LMNA splice mod inactive, PNC assembly inh inactive and Luc counter inactive.
CC(=O)N1CCCc2cc(S(=O)(=O)N3CCCC(C(=O)NC(C)C)C3)ccc21 (stereo not given) was read as LMNA splice mod inactive.
For COc1cc(C(=S)N2CCCC2)ccc1O the results were ALDH1A1 inh 14.1µM, IMPase inh inactive, HPGD block 28.2µM, LMNA splice mod inactive, PNC assembly inh inactive and Luc counter inactive.
CCOC(=O)c1ccc(NC(=O)CCc2ccc(C)o2)cc1 was read as ALDH1A1 inh inconclusive, IMPase inh inactive, HPGD block inactive, LMNA splice mod inactive, PNC assembly inh inactive and Luc counter inactive.
For Cc1ccc2cc3cc(C(=O)NCCC(C)C)oc3nc2c1 the results were ALDH1A1 inh inconclusive, IMPase inh inactive, HPGD block inconclusive, LMNA splice mod inactive, PNC assembly inh inconclusive and Luc counter inactive.
For Cc1ccc(-n2c(SCC(=O)Nc3ccc4c(c3)OCCO4)nc3c([nH]c4ccccc43)c2=O)cc1 the results were LMNA splice mod inactive.
Screening COc1ccccc1CCNC(=O)C(=O)NCC(c1cccs1)S(=O)(=O)c1ccc(C)cc1 (stereo not given) returned LMNA splice mod inactive.
`CN1CCN(c2ccccc2NC(=O)c2ccc(N3CCCCC3)c([N+](=O)[O-])c2)CC1` gave ALDH1A1 inh 22µM and Luc counter inactive.
Screening Cc1cccc(N(CC(N)=O)C2SC(=O)NC2=O)c1 (stereo not given) returned ALDH1A1 inh inactive, IMPase inh inactive, HPGD block inactive, LMNA splice mod inconclusive, PNC assembly inh -100 and Luc counter inactive.
Screening O=C(CSc1ncn[nH]1)Nc1cc(S(=O)(=O)N2CCCC2)ccc1Cl returned ALDH1A1 inh 16µM and Luc counter inactive.
For CCOc1ccc(C(=S)NC2CCCCC2)cc1 the results were ALDH1A1 inh 8.9µM, IMPase inh inactive, HPGD block 14µM, LMNA splice mod inactive, PNC assembly inh inactive and Luc counter inactive.
N#Cc1ccccc1NC(=O)CSc1nnc(N)s1 was read as IMPase inh inactive.
For CC(=O)Nc1ccc(/C=C/c2nc(-c3ccccc3O)n(-c3ccccc3)n2)cc1 the results were IMPase inh inactive.
O=C(NC(=S)Nc1nc2c(s1)CCCC2)c1ccc(C(=O)c2ccccc2)cc1 was read as ALDH1A1 inh 3.5µM, HPGD block inactive, LMNA splice mod inconclusive, PNC assembly inh -124 and Luc counter inactive.
`CCCn1cc(S(=O)(=O)c2cccc(Cl)c2)c(=O)c2cc(F)c(N3CCN(CC)CC3)cc21` gave LMNA splice mod inactive.
Screening CC1(C)C(=O)CC[C@@]2(C)C1CC(O)[C@@]1(C)C3=CC(=O)OC(c4ccoc4)[C@]3(C)CCC21 (stereo not given in full) returned ALDH1A1 inh inactive, HPGD block inactive and Luc counter inactive.
For Cc1ccc(C(=C2C3C=CC2C2C(=O)NC(=O)C32)c2ccc(C)cc2)cc1 (stereo not given) the results were ALDH1A1 inh 0.891µM, IMPase inh inactive, HPGD block inactive, LMNA splice mod inactive, PNC assembly inh inactive and Luc counter inactive.
For Cc1cccc(NCc2ccccc2O)c1 the results were ALDH1A1 inh inactive, IMPase inh inactive, HPGD block 22.4µM, LMNA splice mod inactive, PNC assembly inh inactive and Luc counter inactive.
`CCC(C(=O)Nc1sc(C(N)=O)c(C)c1C(=O)OC)c1ccccc1` (stereo not given) gave ALDH1A1 inh 13µM and Luc counter inactive.
`COc1cc(C2CC(=O)c3cnc(N4CCN(Cc5ccccc5)CC4)nc3C2)cc(OC)c1OC` (stereo not given) gave ALDH1A1 inh inconclusive, IMPase inh inactive, HPGD block inconclusive, LMNA splice mod inactive, PNC assembly inh inactive and Luc counter inactive.
For Fc1cccc(-c2cc3nc4c(c(N5CCOCC5)n3n2)CCCC4)c1 the results were ALDH1A1 inh inconclusive, IMPase inh inactive, HPGD block inconclusive, LMNA splice mod inconclusive, PNC assembly inh -91.0 and Luc counter inactive.
`O=C(NCC1CCCO1)/C(=C/c1cn(-c2ccccc2)nc1-c1cccnc1)NC(=O)c1ccccc1` (stereo not given) gave ALDH1A1 inh 0.562µM, LMNA splice mod inactive and Luc counter inactive.
`Cc1ccc(SCc2[nH]nc3c2C2(C(=O)Nc4ccc(F)cc42)C(C#N)=C(N)O3)cc1` (stereo not given) gave ALDH1A1 inh 2.2µM, IMPase inh inactive, HPGD block inactive, LMNA splice mod inconclusive, PNC assembly inh inconclusive and Luc counter inactive.
Screening Cn1c(SCc2ccc(Cl)cc2)nnc1C1CC1 returned ALDH1A1 inh 12µM, LMNA splice mod inactive and Luc counter inactive.
CC(C)(C)N1C(=O)[C@H]2[C@H]3[C@H](O)[C@H](O)C/C(=N/NC(=O)OCc4ccccc4)[C@H]3CC[C@@H]2C1=O was read as ALDH1A1 inh inactive[13.5 µM].
Screening CC1CCCN(c2ccc([N+](=O)[O-])cc2C(=O)c2ccccc2)C1 (stereo not given) returned ALDH1A1 inh inconclusive, HPGD block inactive, LMNA splice mod inactive, PNC assembly inh -99.6 and Luc counter inactive.
